“And” between values parts separate entries of the source, which are not always exact repeats. Equal entries are not always repeated. Hit rate of the full screen: of about 5,500 compounds, about 2,000 (36%) were called active. Another 18% or so got no clear call; they are omitted. Cut-off read from the data, not from the text of the source: active = normalized growth mostly below about 0.91 (no sharp cut-off); inconclusive = no clear call, values can overlap the other calls; inactive = mostly above about 0.92. The list shows a part of the results.
Assay: chemical genetic growth profiling, strain panel (AID 1159580);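 note: tested at 20 µM; growth read once vehicle control cultures reached saturation at 30 °C; 1 = growth at the plate median or of vehicle wells; lower values mean less growth of the strain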
Conditions: S. cerevisiae deletion strains, growth OD

Measured: normalized growth

N[C@@H](C(=O)O)[C@@H](O)[C@H](O)[C@H](O)CO
inactive: locus YAL013W, strain DEP1, hits give low values 1.01 | locus YAL021C, strain ccr4, hits give low values 1.01 | locus YAL026C, strain drs2, hits give low values 1.04 | locus YAL030W, strain snc1, hits give low values 1.03 | locus YBL061C, strain skt5, hits give low values 1.03 | locus YBR009C, strain hhf1, hits give low values 1.03 | locus YBR021W, strain FUR4, hits give low values 1.01 | locus YBR023C, strain chs3, hits give low values 1.04 | locus YBR171W, strain sec66, hits give low values 1.04 | locus YBR229C, strain ROT2, hits give low values 1 | locus YBR231C, strain swc5, hits give low values 1.03 | locus YBR279W, strain paf1, hits give low values 1.01 | locus YCL011C, strain gbp2, hits give low values 1.04 | locus YCL016C, strain dcc1, hits give low values 1.02 | locus YCL029C, strain bik1, hits give low values 1.02 | locus YCL061C, strain MRC1, hits give low values 1.02 | locus YCL069W, strain vba3, hits give low values 1.03 | locus YCR088W, strain abp1, hits give low values 1.02 | locus YDL005C, strain med2, hits give low values 1.03 | locus YDL035C, strain GPR1, hits give low values 1.03 | locus YDL040C, strain nat1, hits give low values 1.01 | locus YDL074C, strain BRE1, hits give low values 1.06 | locus YDL101C, strain DUN1, hits give low values 1.01 | locus YDL185W, strain tfp1, hits give low values 1.02 | locus YDL192W, strain arf1, hits give low values 1.03 | locus YDR001C, strain nth1, hits give low values 1.02 | locus YDR069C, strain doa4, hits give low values 1.02 | locus YDR101C, strain arx1, hits give low values 1.02 | locus YDR137W, strain rgp1, hits give low values 1.04 | locus YDR150W, strain NUM1, hits give low values 1.02 | locus YDR159W, strain sac3, hits give low values 1.07 | locus YDR162C, strain NBP2, hits give low values 1.01 | locus YDR195W, strain ref2 1.02 | locus YDR297W, strain sur2, hits give low values 1.03 | locus YDR318W, strain mcm21, hits give low values 1 | locus YDR334W, strain swr1, hits give low values 1.03 | locus YDR335W, strain msn5, hits give low values 1.03 | locus YDR388W, hits give low values 1.01 | locus YDR392W, strain spt3, hits give low values 1.02 | locus YDR502C, strain sam2, hits give low values 1.01 | locus YEL003W, strain gim4, hits give low values 1.03 | locus YEL037C, strain rad23, hits give low values 1.02 | locus YEL061C, strain CIN8 (second series), hits give low values 1.03 | locus YEL061C, strain CIN8, hits give low values 1.02 | locus YER015W, strain faa2, hits give low values 1.03 | locus YER016W, strain bim1, hits give low values 1.02 | locus YER110C, hits give low values 1.02 | locus YER111C, strain swi4, hits give low values 1.03 | locus YER155C, strain BEM2 (second series), hits give low values 1 | locus YER155C, strain BEM2, hits give low values 1.01 | locus YER167W, strain BCK2, hits give low values 1 | locus YFR010W, strain ubp6, hits give low values 1.04 | locus YGL078C, strain dbp3, hits give low values 1.01 | locus YGL086W, strain mad1, hits give low values 1.01 | locus YGL167C, strain pmr1, hits give low values 1.04 | locus YGL173C, strain kem1, hits give low values 1.04 | locus YGL227W, strain vid30, hits give low values 1.02 | locus YGL240W, strain doc1, hits give low values 1.02 | locus YGL248W, strain PDE1, hits give low values 1 | locus YGL253W, strain hxk2, hits give low values 1.04 | locus YGR135W, strain pre9, hits give low values 1.01 | locus YGR252W, strain gcn5, hits give low values 0.967 | locus YHR013C, strain ard1, hits give low values 1.05 | locus YHR027C, strain rpn1, hits give low values 1.04 | locus YHR030C, strain SLT2, hits give low values 1.01 and 1.05 | locus YHR079C, strain IRE1 (second series), hits give low values 1.02 | locus YHR079C, strain IRE1, hits give low values 1.03 | locus YHR094C, strain hxt1, hits give low values 1.02 | locus YHR129C, strain ARP1, hits give low values 1 | locus YHR142W, strain chs7, hits give low values 1.07 | locus YHR200W, strain rpn10, hits give low values 1.02 | locus YIL066C, strain RNR3, hits give low values 1.01 | locus YIL073C, strain SPO22, hits give low values 1.05 | locus YIL125W, strain kgd1, hits give low values 1.02 | locus YIR030C, strain dcg1, hits give low values 1.02 | locus YJL092W, strain hpr5, hits give low values 1.03 | locus YJL095W, strain BCK1 (second series), hits give low values 1.02 | locus YJL095W, strain BCK1, hits give low values 1.01 and 1.04 | locus YJL115W, strain asf1, hits give low values 1.04 | locus YJL129C, strain trk1, hits give low values 1.06 | locus YJL134W, strain LCB3, hits give low values 1.01 | locus YJL154C, strain vps35, hits give low values 1.02 | locus YJL164C, strain tpk1, hits give low values 1.03 | locus YJL166W, strain qcr8, hits give low values 1.03 | locus YJL168C, strain set2, hits give low values 1.02 | locus YJL187C, strain SWE1 (second series), hits give low values 1.01 | locus YJL187C, strain SWE1, hits give low values 1.05 | locus YJR043C, strain POL32, hits give low values 1.02
